Assay outcomes (PubChem BioAssay)
This is a sample that favours compounds with a hit; in the whole collection about 3.2% have one here.
CaV13 ICDI inh – Primary screen for inhibitors of IQ motif and Ca2+-dependent inactivation inhibitor domain binding in CACNA1D, Förster resonance energy transfer in living cells, …; HEK cells, CFP/YFP FRET ICDI-IQ, plate reader, 10 min; percent FRET-ratio fall versus neutral wells; inhibition, % at 12.3 µM; 340,000 tested, 0.098% active; AID 743397;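 active means mean replicate inhibition of at least 30% and at least 1% of replicates passing that level; inconclusive means only one of the two criteria is met; inactive means neither criterion is met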;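 further: 0% = median of the neutral control wells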
INS-1E GSIS act – GLuc luminescence reporter in INS-1E cells, primary screen for activators of glucose-dependent secretion of insulin | 370,000 tested, 0.61% active | INS-1E GLuc reporter insulin secretion, 2-3 h | activation, % at 16.6 µM;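 active means lowest replicate activation of at least 40%, so every replicate reaches that level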;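 further: 0% = median of neutral control wells and 100% = median of IBMX positive control wells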
PGC1a acetyl inh – lowers PGC1a acetylation signal in U2OS cells. 350,000 tested, 0.17% active. AlphaScreen anti-acetyl-lysine; with virally co-expressed GCN5 acetyltransferase. inhibition, % at 15.6 µM;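 active means every replicate shows inhibition of at least 40%; inconclusive means mean inhibition at least 40% but some replicate below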;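 further: 0% = neutral control wells and 100% = positive control wells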
DENV2 CPE – DENV2-induced cell death inhibition. CPE inhibition, % at 9.99 µM. 350,000 tested, 1.7% active. DENV2-infected cells, cytopathic effect rescue, plate reader; in the data active means CPE inhibition above about 20%, passing the limit was not always enough; inconclusive means no clear call, values can overlap the other calls; tested in BHK-21 cells;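 further: 0% = median of neutral control wells and 100% = median of positive control wells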
ERAP1 HTS inh – inhibitors of human ERAP1 aminopeptidase | recombinant ERAP1, Leu-AMC fluorescence, 60 min | AID 652197 | inhibition, % at 10.7 µM | 340,000 tested, 0.15% active | Q9NZ08;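 active means mean replicate inhibition of at least 30%, or all replicates individually reaching that 30% level; inactive means mean below 30% and not every replicate reaching it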;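 further: 0% = neutral control wells and 100% = L-leucinethiol positive control wells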
Target sequence (Q9NZ08 whole entry, looked up): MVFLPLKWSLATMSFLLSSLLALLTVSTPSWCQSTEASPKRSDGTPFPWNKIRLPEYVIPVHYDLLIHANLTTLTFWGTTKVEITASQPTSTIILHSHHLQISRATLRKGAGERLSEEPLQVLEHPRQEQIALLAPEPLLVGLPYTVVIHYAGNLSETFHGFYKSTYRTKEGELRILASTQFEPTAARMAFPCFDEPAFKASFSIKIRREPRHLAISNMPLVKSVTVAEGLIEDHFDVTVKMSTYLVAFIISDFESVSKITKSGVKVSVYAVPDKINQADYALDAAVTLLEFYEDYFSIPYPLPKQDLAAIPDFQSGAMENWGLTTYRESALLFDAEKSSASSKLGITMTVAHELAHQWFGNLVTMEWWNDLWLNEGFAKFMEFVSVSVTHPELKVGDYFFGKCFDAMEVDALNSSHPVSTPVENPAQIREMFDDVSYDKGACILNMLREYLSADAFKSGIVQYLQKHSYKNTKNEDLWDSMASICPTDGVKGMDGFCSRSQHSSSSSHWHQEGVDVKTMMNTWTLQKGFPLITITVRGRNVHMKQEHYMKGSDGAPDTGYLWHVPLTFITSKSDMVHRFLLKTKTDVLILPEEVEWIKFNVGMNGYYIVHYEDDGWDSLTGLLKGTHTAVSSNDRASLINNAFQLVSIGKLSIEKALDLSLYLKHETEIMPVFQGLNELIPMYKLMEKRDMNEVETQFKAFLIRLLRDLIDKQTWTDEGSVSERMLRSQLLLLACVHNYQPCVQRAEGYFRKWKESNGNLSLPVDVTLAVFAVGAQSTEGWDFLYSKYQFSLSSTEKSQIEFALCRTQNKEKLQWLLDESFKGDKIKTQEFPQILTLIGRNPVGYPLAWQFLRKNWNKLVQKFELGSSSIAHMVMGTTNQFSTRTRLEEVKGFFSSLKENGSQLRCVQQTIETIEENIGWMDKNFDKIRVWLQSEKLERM
rRNA inh HTS – inhibits bacterial ribosomal RNA function over humanized ribosomes | E. coli WT GFP vs humanized-ribosome RFP mutants, fluorescence, 24 h; hits give low values; DMSO median 0, no signal -100 | GFP signal change (wild-type ribosome), % (test concentration not listed) | 350,000 tested, 1.6% active;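 active means significant combined selectivity score with lowered wild-type GFP, culture density cut under 30%, mutant RFP and density less affected; inactive means any of these conditions unmet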
Active calls of the source: *; ? = inconclusive; / = no result given.

SMILES	CaV13 ICDI inh	INS-1E GSIS act	PGC1a acetyl inh	DENV2 CPE	ERAP1 HTS inh	rRNA inh HTS
O=S(=O)(c1cccs1)N1CCN(c2ccnc3cc(Cl)ccc23)CC1	-19	-4	-13	64*	3	-33
C[C@H]1CN([C@@H](C)CO)C(=O)c2cc(NC(=O)C3CCCCC3)ccc2O[C@H]1CN(C)Cc1ccccc1	/	-12	/	-1	3	-1
N#Cc1cccnc1Nc1cccc(Cl)c1	-5	59*	-6	-4	4	3
COc1ccc(/C(=C/c2ccc(OC(F)F)c(OC)c2)C(=O)O)cc1OC	-6	75*	/	/	/	/
CC(=O)N(C)C[C@@H]1Oc2ncc(C#Cc3ccncc3)cc2C(=O)N([C@H](C)CO)C[C@H]1C	/	26	0	3	2	5
Cc1ccc(S(=O)(=O)N2CCOCC2)cc1-c1n[nH]c(=S)n1-c1ccccc1	-6	10	/	-6	46*	0
Nc1ccc(Oc2cc(N)cc(Oc3ccccc3)c2)cc1	-17	0	/	-9	9	-21*
CNC(=O)C[C@H]1CC[C@@H]2[C@@H](COc3ccc(NC(=O)c4ccc(C(F)(F)F)cc4)cc3C(=O)N2C)O1	/	-1	-4	4	/	-2
COc1cccc(/C=C/C(=O)Nc2ccc3nc4n(c(=O)c3c2)CCCC4)c1OC	-6	7	/	?	1	-23*
CC1(C)CC(=O)C=C(c2ccc(COC(=O)C(c3ccccc3)c3ccccc3)cc2)C1=O	-5	-9	-7	54*	6	9
O=C(NC(=S)Nc1ccc(NC(=O)c2cccs2)cc1)c1cc2ccccc2o1	-14	74*	/	/	/	/
C[C@@H]1CCCCO[C@@H](CN(C)C)[C@H](C)CN([C@H](C)CO)C(=O)c2cc(NC(=O)Nc3ccccc3)ccc2O1	/	5	2	-4	0	5
COc1cc(NC(=O)N2CCc3nc(Nc4cc(Cl)cc(Cl)c4)ncc3C2)cc(OC)c1OC	-4	3	/	47*	17	-5
Cc1cccc(S(=O)(=O)N2CCCCN3[C@@H](CO)[C@@H](c4ccc(-c5cccnc5)cc4)[C@@H]3C2)c1	/	-31	-18	28*	-1	-8
CCS(=O)(=O)N1CC2(C1)[C@@H](c1ccccc1)[C@H](CO)N2Cc1ccccn1	/	3	-3	22*	-6	4
CCCn1nc(C(=O)Nc2ccc3c(c2)OCO3)c2ccccc2c1=O	-3	31	0	-10	-4	-1
O=c1ccc2ccc(O[C@@H]3O[C@H](CO)[C@@H](O)[C@H](O)[C@H]3O)c(O)c2o1	-11	7	/	6	/	0
COc1cc2c(cc1OC)CN(C(=O)CCOc1ccccc1)CC2	-2	21	/	12	0	-1
CCOC(=O)N1CCC(N(CCOC)C(=S)Nc2cccc(SC)c2)CC1	-3	-8	-3	6	-1	-23*
COc1ccc(S(=O)(=O)N(C)C[C@H]2Oc3ncc(/C=C/c4ccccc4)cc3C(=O)N([C@@H](C)CO)C[C@@H]2C)cc1	/	-20	0	-6	-3	-6
CC(C)C#Cc1ccc([C@@H]2[C@H](CO)N3CCCCN(S(=O)(=O)Cc4ccccc4)C[C@@H]23)cc1	/	-25	-7	-2	1	-42*
CC(Sc1nc2ncc(Cl)cc2[nH]1)C(=O)c1c(N)n(C)c(=O)n(C)c1=O (stereo not drawn)	-4	4	4	-7	-5	-1
COc1cccc(C(=O)CSc2nnc(COc3cccc4cccnc34)o2)c1	-7	-7	-8	1	-1	-35*
CC(C)C#Cc1ccc2c(c1)O[C@H](CN(C)S(=O)(=O)c1cn(C)cn1)[C@H](C)CN([C@@H](C)CO)S2(=O)=O	/	1	-5	-1	1	1
C/C(=N\NC(=O)c1cccc(Br)c1)c1ccc(Br)cc1	-4	56*	-9	/	/	/
SMILES	CaV13 ICDI inh	INS-1E GSIS act	PGC1a acetyl inh	DENV2 CPE	ERAP1 HTS inh	rRNA inh HTS
COc1ccc(CNC(=O)C(C)OC(=O)CCN2C(=O)C3CC=CCC3C2=O)cc1 (stereo not drawn)	-5	1	-2	3	2	13
CC(=O)Nc1ccc(-c2ccnc3c2CC(C(=O)Nc2ccccc2)O3)cc1 (stereo not drawn)	-4	-7	-10	56*	1	3
COc1cccc(CN(C)C(=S)Nc2ccc(C)c(C)c2)c1	-1	-22	1	-6	-4	-25*
COc1ccccc1S(=O)(=O)N1C[C@H](O)COC[C@@H]2O[C@@H](CC(=O)O)CC[C@H]21	/	20	6	2	-1	4
Cn1c(N)c(C(=O)COC(=O)/C=C/c2ccc(F)cc2)c(=O)n(C)c1=O	-6	-14	/	-10	2	3
N#CC1=C(N)Oc2cc3c(cc2C1c1ccc(Cl)cc1)OCO3 (stereo not drawn)	-10	1	-11	/	-4	-23*
C[C@H](CO)N1C[C@H](C)[C@H](CN(C)CC2CCOCC2)Oc2cc(C#Cc3ccccc3F)ccc2S1(=O)=O	/	-13	-3	0	/	-4
Cc1noc(C)c1NC(=O)Nc1ccc2c(c1)CC(=O)N([C@@H](C)CO)C[C@H](C)[C@@H](CN(C)C(=O)NC(C)C)O2	/	5	2	-16	/	4
CC(O)[C@H]1CN=C(N)N1CC(C)(C)C (stereo partly drawn)	-11	2	/	-1	/	1
O=C(C[C@H]1C[C@H]2c3cc(NC(=O)NC4CCCCC4)ccc3O[C@H]2[C@H](CO)O1)NC1CCCC1	/	15	/	/	/	5
COc1ccc(/C=C/c2ccncc2)cc1OC	-9	/	-12	/	/	/
CCCc1nc(SCC(=O)N2CCc3ccccc3C2)c2ccccc2n1	-7	-68	7	1	-1	-27*
Clc1nccc(N2CCN(c3ccccc3Cl)CC2)n1	-4	-10	10	18	/	-25*
Cc1ccc(-c2cnc3c(c2)C(=O)N([C@H](C)CO)C[C@H](C)[C@@H](CN(C)C(=O)Cc2ccncc2)O3)cc1	/	-3	-16	27*	0	-3
Cc1cc2c(cc1C)CSC(c1c(O)ccc3ccccc13)SC2	-5	185*	3	/	/	/
CCOC(=O)C1NN=C(C(=O)c2ccccc2)C1c1ccccc1 (stereo not drawn)	-5	11	/	17	-2	-15
O=C(c1cc(COc2ccc(F)cc2F)on1)N1CCCC(c2ccccc2)C1 (stereo not drawn)	-7	1	9	-6	-2	-22*
